From PubChem BioAssay
Most compounds without a hit are left out; they make up all but 1.1% or so of the library.
GALK inhibitor = blocks human galactokinase activity | P51570 | Purified GALK, Kinase-Glo residual ATP luminescence | Potency, µM (top dose mostly 57.5 µM), without a hit: at the highest dose activity change, negative = inhibition, actives largely listed as inhibitors | 0.007% of 270,000 active; further: potency means the concentration at half of the fitted maximal effect
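Quantitative HTS: GALK 5 nM, ATP 35 uM, galactose 100 uM, 1 h room temperature, then luciferase-based ATP detection.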
a7 integrin act = integrin-mediated muscular dystrophy alleviation activation; alpha7betagal myoblasts, beta-gal FDG fluorescence, 48 h; Potency, µM (titrated, usually from 38.3 µM), for inactives: top-dose activation, most hits filed as activators; 0.064% of 350,000 active;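 further: potency means the concentration at half of the fitted maximal effect; 100% = response of the positive control SU9516; nearly all actives have a fitted effect of over 60% in size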
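alpha7betagal+/- myoblasts (passage 13, 250/well) treated 48 h at 37C with compounds at 1:260 dilution of DMSO stock. Lysed, then beta-galactosidase activity read as FDG fluorescence (ex 480/em 540) after 30 min, with pre-read for autofluorescence.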
rTrxR1 inhibitor = inhibitors of rat thioredoxin reductase 1; Potency, µM (series often up to 114 µM), for inactives: at the top dose activity change, negative = inhibition, actives largely listed as inhibitors; recombinant rTrxR1, NADPH fluorescence consumption, selenite substrate; 1% of 390,000 active; further: potency means the concentration at half of the fitted maximal effect; nearly all actives have a fitted effect of over 65% in size
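Rat TrxR1 (90 nM in the dispensed reagent) was pre-reduced with 400 uM NADPH for 5 min at room temperature, then incubated with compound for 15 min. After 400 uM selenite was added, NADPH fluorescence (Ex 340/Em 450 nm) was followed for 8 min.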
TrxR1 substrate = substrates of rat thioredoxin reductase 1 | purified TrxR1 substrate turnover, NADPH consumption readout | Potency, µM (doses to about 114 µM), for inactives: at the highest dose activity change, negative = substrate turnover | AID 588456 | 0.01% of 390,000 active; further: potency means the concentration at half of the fitted maximal effect; nearly all actives have a fitted effect of over 50% in size
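Rat TrxR1, dispensed at 90 nM, was prereduced with 400 uM NADPH (final) for 5 min at ~22 deg C, then incubated with compound 15 min before 400 uM selenite. A first-read NADPH fluorescence drop versus no-compound background flagged substrates.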
PI4K2A block = PI4K2A (human) kinase inhibition | 0.13% of 420,000 active | Q9BTU6 | activity change, negative = inhibition, % at 76.9 µM | purified PI4K2A, ADP-Glo luminescence, 1 h; hits give low values; in the data active means activity change below about -50%; inconclusive means mostly about -30% to -49%;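 further: -100% = wells without enzyme as full effect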
Target sequence (Q9BTU6 whole entry, looked up): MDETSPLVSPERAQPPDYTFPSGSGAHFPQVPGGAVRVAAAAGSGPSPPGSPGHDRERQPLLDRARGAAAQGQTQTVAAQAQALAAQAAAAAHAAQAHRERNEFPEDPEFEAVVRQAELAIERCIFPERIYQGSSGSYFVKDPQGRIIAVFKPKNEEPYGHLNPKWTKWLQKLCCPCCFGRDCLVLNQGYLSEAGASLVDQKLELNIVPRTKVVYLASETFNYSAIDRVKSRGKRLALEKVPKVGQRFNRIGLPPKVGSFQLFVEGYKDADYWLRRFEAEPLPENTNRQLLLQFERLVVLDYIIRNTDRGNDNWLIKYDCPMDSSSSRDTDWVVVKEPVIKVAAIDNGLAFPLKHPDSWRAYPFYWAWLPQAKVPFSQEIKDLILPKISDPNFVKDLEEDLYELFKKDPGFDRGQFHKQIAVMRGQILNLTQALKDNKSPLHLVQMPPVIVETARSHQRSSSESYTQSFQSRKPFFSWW
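ADP-Glo luminescence measured ADP generated by PI4K2A enzyme (4 ug/mL before mixing) with 1.2 mM PI substrate (pre-mix) and 300 microM ATP (pre-mix). Tris pH7.5 buffer with MgCl2, Triton X-100; 1 h reaction at ambient temperature.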
LDHA block = LDHA (human) enzyme inhibition. activity change, % (values are at about 110 or 230 µM). purified LDHA, NADH/diaphorase-resazurin fluorescence; hits give low values. 0.15% of 480,000 active. P00338; in the data active means activity change below about -30%; inconclusive means mostly about -25% to -30%;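 further: plate controls were DMSO wells for no effect and wells without enzyme for full effect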
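Enzyme activity of human lactate dehydrogenase 5 (2 nM; 0.06 mM NADH, 0.2 mM pyruvate, 5 min, RT) is measured via a resazurin/diaphorase fluorescence readout of residual NADH.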
* = called active by the depositor; ? = inconclusive; nt = no result shown; [ ] = dose if it differs, or a comment. Unless noted, the call rests on the fitted dose curve; in most records, active means well fitted curve in the direction sought with a large enough effect; inconclusive means small, poorly fitted or top-dose-only effect, or another doubt; inactive means no such curve, though single readings can be large; an effect the other way counts as inactive or inconclusive. Unless noted, on the % scale 0 is the no-effect control and ±100 the full control effect.

SMILES	GALK inhibitor	a7 integrin act	rTrxR1 inhibitor	TrxR1 substrate	PI4K2A block	LDHA block
COC(=O)c1cc(S(=O)(=O)N2CCOCC2)c(Cl)cc1N1CCOCC1	-3%	-3%	-19%	-13%	3	-8
COc1cc(C#N)cc(Br)c1OCc1ccccc1	nt	nt	nt	nt	nt	1
COc1ccccc1N1CCN(C(c2ccc(N(C)C)cc2)c2nnnn2CCc2ccccc2)CC1 (stereo unspecified)	-4%	10%	3.2µM*	-5%	7	2
CS(=O)(=O)Nc1ccc(-c2nc3ccccc3s2)cc1	nt	nt	79µM*	582%	-16	-3
Cc1[nH]n(C(N)=S)c(=O)c1C(c1ccccc1)C(C#N)C#N (stereo unspecified)	-4%	-4%	?	2%	48	1
COc1ccc(-c2ccccc2)c2oc(-c3ccco3)cc(=O)c12	nt	0%	32µM*	7%[57.1 µM]	0	-2
CC(=O)Nc1cccc(NC(=O)CSc2ccc(-c3ccco3)nn2)c1	-2%	?	56µM*	-4%	-20	16
Cc1cc(C)nc(Sc2ncnc(N)c2[N+](=O)[O-])n1	6%	-69%	11µM*	6%[57.1 µM]	-4	1
Nc1cc(OC(=O)c2ccco2)nn1S(=O)(=O)c1ccc(F)cc1	1%	15%	7.1µM*	-4%[57.1 µM]	36	-9
CCOC(=O)/C=C/C(=O)OCC(=O)Nc1ccc(C)cc1	-3%	?	40µM*	14%	-2	-9
COc1ccccc1N1CCN(C(c2ccccc2)c2nnnn2Cc2ccccc2)CC1 (stereo unspecified)	nt	nt	8%	1%	nt	-2
COC(=O)/C(=C/c1ccco1)NC(=O)c1ccc(Br)o1	4%	8%	?	-17%	-7	1
CC1(C)O[C@@H]2[C@H](O1)[C@@H](CO)O[C@H]2n1cnc2c(N)ncnc21	nt	5%	21%	7%	-52*	-2
CCOc1ccc(CN(C)Cc2cc(C(C)(C)C)c(O)c(C(C)(C)C)c2)cc1OC	nt	nt	nt	nt	nt	30
CCc1ccc(-c2nc(CS(=O)CC(=O)NCc3ccc(F)cc3)c(C)o2)cc1 (stereo unspecified)	nt	nt	14%[57.1 µM]	2%[57.1 µM]	6	-8
COC(=O)c1ccccc1NC(=S)NC(=O)c1ccc(C)cc1	-2%	4%	40µM*	-9%	11	-1
C#CCOc1ccc(/C=C2/C(=O)N(c3cccc(C(=O)O)c3)N=C2C)cc1OC	0%	11%	-7%	-3%	?	-11
CC(C)=NOc1cc(NC(=O)CCl)cc([N+](=O)[O-])c1	nt	-53%	2.8µM*	-17%	5	3
Cc1ccc(/C=N/NC(=O)c2ccc(-c3ccccc3)cc2)o1	11%	?	23%[57.1 µM]	5%[57.1 µM]	-1	-12
Cc1oc(=O)c(NC(=O)c2ccc(Cl)cc2)cc1C(=O)c1ccccc1	4%	-68%	?	5%	11	-3
COc1ccc(CC2C(=O)Nc3ccc(Br)cc32)cc1 (stereo unspecified)	nt	nt	nt	nt	nt	-24
COc1ccc(S(=O)(=O)N/N=C\c2ccc([N+](=O)[O-])o2)c(OC)c1	-7%	0%	35µM*	-15%	6	6
COc1cc(C=Nc2ccccc2C(=O)Nc2ccccc2)cc(OC)c1OC	nt	1%	22µM*	101%	-8	-5
COc1cccc(-c2cc(=O)n3[nH]c(C(F)(F)F)nc3n2)c1	nt	nt	nt	nt	nt	15
COC(=O)COc1ccc2c(C)c(CC(=O)OC)c(=O)oc2c1	nt	nt	nt	nt	nt	1
SMILES	GALK inhibitor	a7 integrin act	rTrxR1 inhibitor	TrxR1 substrate	PI4K2A block	LDHA block
COc1ccc(-n2[nH]c(-c3ccc(OC)c(OC)c3)cc2=O)cc1	nt	nt	nt	nt	nt	-4
Cc1ccc(NC(=S)N/C(=N/S(=O)(=O)c2ccccc2)c2ccccc2)cc1	-2%	-16%	6.3µM*	-9%	-3	-6
COC(=O)C(C)Oc1ccc2c(=O)c(-c3ccccc3)c(C(F)(F)F)oc2c1 (stereo unspecified)	nt	nt	nt	nt	nt	5
COc1cccc(NC(=O)c2ccc(-c3ccccc3[N+](=O)[O-])o2)c1	2%	-9%	16µM*	-7%[57.1 µM]	0	5
Cc1cc(C)c(NC(=O)Cn2cc(S(=O)(=O)Cc3ccccc3F)c3ccccc32)c(C)c1	nt	nt	6%	-7%	-3	-31*
CCOc1ccc2nc(NC(=O)c3ccccc3)sc2c1	nt	nt	-19%	-4%	-58*	-1
Cn1c(=O)c2c(nc(N3CCOCC3)n2Cc2cccc(C(F)(F)F)c2)n(C)c1=O	nt	nt	nt	nt	nt	-1
CCCS(=O)(=O)c1ncc(Cl)c(C(=O)Nc2ccc(S(=O)(=O)Nc3ncccn3)cc2)n1	-4%	-6%	45µM*	-3%	-22	-1
c1cncc(-c2cccnc2)c1	1%	-7%	14%	4%[57.1 µM]	-65*	0
O=C(Nc1ccc(F)cc1F)C1CC2CCC1C2 (stereo unspecified)	nt	nt	nt	nt	nt	13
COc1ccccc1CN1CCN(Cc2ccc3ccccc3c2)CC1	8%	-27%	13%	-3%	-5	-19
COc1ccccc1NC(=O)c1c(C)cc(C)nc1SCC(=O)NCc1ccccc1	nt	nt	nt	nt	nt	8
CCc1sc(C(C2C(=O)CC(C)(C)CC2=O)C2C(=O)CC(C)(C)CC2=O)cc1[N+](=O)[O-]	2%	-17%	1.8µM*	-2%[57.1 µM]	-16	-11
Cc1cccc(NC2=C(C(N)=O)S(=O)(=O)c3ccccc32)c1	nt	nt	nt	nt	nt	-3
O=C(CCl)N1CCN(S(=O)(=O)c2ccc3ccccc3c2)CC1	-2%	-68%	8.9µM*	10%	13	-4
O=C(CN1C(=O)NC2(CCCCC2)C1=O)Oc1ccc2c(C(F)(F)F)cc(=O)oc2c1	nt	-22%	40µM*	9%	8	0
O=C(O)C1Nc2c(Cl)cc(Cl)cc2C2C=CCC12 (stereo unspecified)	4%	6%	20µM*	4%	-12	-2
COc1ccc2c(COC(=O)c3ccccc3OCC3CCCO3)cc(=O)oc2c1 (stereo unspecified)	nt	nt	nt	nt	nt	0
O=[N+]([O-])c1cnc2ccccc2c1	nt	-28%	-14%[57.1 µM]	1%[57.1 µM]	0	-1
CS(=O)(=O)c1ccc(C(=O)OCC(=O)NCc2cccs2)cc1[N+](=O)[O-]	nt	-29%	1.8µM*	10%[57.1 µM]	-7	0
O=C(NNC(=O)c1cc2cc3ccccc3nc2s1)c1cccc(Cl)c1	-2%	-9%	12%[57.1 µM]	6%[57.1 µM]	-21	-51*
Cc1c(C(=O)O)cccc1-c1ccc(/C=C2/NC(=O)N(c3ccccc3)C2=O)o1	-2%	14%	-9%	-12%	-2	2
CCCCC(=O)Nc1cccc(-c2nc3cc(C)ccc3o2)c1	nt	nt	nt	nt	nt	-6
